Data published in the supplement of paper PMC10849652.
The full data set covers some 7,900 targets. This sample favours those with a hit. About 0.6% of all pairs of compound and target were hits.

Tests used:
Assay in all cases: log2 fold change, soluble protein after heating vs DMSO (PISA); higher = thermal stabilisation; K562 cells, 10 uM, 30 min; active = over 0.2 and 3.5 SD of the protein, either way, in both replicates (recomputed)
erlotinib = compound: C#Cc1cccc(Nc2ncnc3cc(OCCOC)c(OCCOC)cc23)c1 [erlotinib]
Outline: (§1)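 Thermal stability values are relative to control samples and come from duplicates. They are expressed as log2 fold changes. For measurement, K562 cells (2×10^6 cells/mL) received 10 μM compound for 30 min, and aliquots were heated for 3 min over 48°C-58°C, pooled, and extracted at 4°C in PBS with 0.5% NP-40. Soluble protein, the supernatant after 21,000xg for 90 min, was quantified by TMTpro 16plex LC-MS/MS with equalised channel sums.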

[1] = compound: C/C(=N\NC(=O)C1=CC(=CC=C1)S(=O)(=O)N2CCOCC2)/C3=C(C=CC(=C3)Cl)O
Outline: as §1

[2] = compound: C1=CC(=C(C=C1Cl)C2=NC3=NC=CN=C3C(=N2)NC4=CC=NC=C4)F
Outline: as §1

[3] = compound: C1=CC(=CC=C1C2=NC3=C(N2)C=C(C=C3)C(=O)N)OC4=CC=C(C=C4)Cl
Outline: as §1

[4] = compound: C1=CC2=C(C=CC(=C2)/C=C\3/C(=O)NC(=NCC4=CC=CS4)S3)N=C1
Outline: as §1

[5] = compound: C1=CC2=NC=CN=C2C=C1/C=C/3\C(=O)NC(=O)S3
Outline: as §1

[6] = compound: C1=CC=C(C=C1)C2=NC(=C(N2)C3=CC=NC=C3)C4=CC(=C(C=C4)Cl)O
Outline: as §1

[7] = compound: C1=CC=C2C(=C1)C3=NNC4=CC=CC(=C43)C2=O
Outline: as §1

[8] = compound: C1CCN(C1)C(=O)NC2=CC=CC(=C2)NC3=NC=C(C(=N3)NCCC4=CN=CN4)Br
Outline: as §1

[9] = compound: C1CN(CCC1(CC2=CC=C(C=C2)Cl)N)C3=NC=NC4=C3C=CN4
Outline: as §1

Measured: log2 fold change

VPS16 (UniProt Q9H269)
inactive: erlotinib 0.104 | [1] 0.128 | [2] -0.004 | [3] -0.034 | [4] 0.093 | [5] 0.087 | [6] -0.031 | [7] -0.018 | [8] -0.007 | [9] -0.128

TOE1 (UniProt Q96GM8)
inactive: erlotinib -0.029 | [1] -0.151 | [2] -0.267 | [3] -0.056 | [4] 0.002 | [5] 0.005 | [6] -0.05 | [7] -0.035 | [8] -0.021 | [9] -0.107

TMEM208 (UniProt Q9BTX3)
inactive: erlotinib -0.021 | [1] 0.032 | [2] 0.101 | [3] 0.046 | [4] 0.13 | [5] 0.011 | [6] -0.054 | [7] -0.098 | [8] -0.002 | [9] 0.033

WASHC2C, A0A096LPC5
inactive: erlotinib 0.095 | [1] -0.224 | [2] -0.016 | [3] -0.006 | [4] 0.204 | [5] 0.113 | [6] 0.111 | [7] -0.071 | [8] -0.069 | [9] 0.08

VRK1 (UniProt Q99986)
UniProt Q99986, sequence (Q99986 whole entry, looked up): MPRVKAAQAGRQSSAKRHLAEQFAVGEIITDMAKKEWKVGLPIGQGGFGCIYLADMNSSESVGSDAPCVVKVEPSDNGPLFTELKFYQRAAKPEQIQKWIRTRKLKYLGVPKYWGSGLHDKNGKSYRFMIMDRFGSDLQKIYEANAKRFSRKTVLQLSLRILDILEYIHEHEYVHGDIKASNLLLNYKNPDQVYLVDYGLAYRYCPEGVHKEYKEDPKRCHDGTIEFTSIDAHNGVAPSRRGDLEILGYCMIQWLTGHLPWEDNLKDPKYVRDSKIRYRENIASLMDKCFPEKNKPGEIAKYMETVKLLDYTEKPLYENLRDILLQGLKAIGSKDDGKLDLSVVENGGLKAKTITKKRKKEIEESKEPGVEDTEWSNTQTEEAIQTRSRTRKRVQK
inactive: erlotinib 0.087 | [1] -0.055 | [2] 0.119 | [3] -0.016 | [4] 0.038 | [5] -0.024 | [6] -0.039 | [7] 0.078 | [8] -0.044 | [9] -0.045

WRB (UniProt O00258)
UniProt O00258, sequence (O00258 whole entry, looked up): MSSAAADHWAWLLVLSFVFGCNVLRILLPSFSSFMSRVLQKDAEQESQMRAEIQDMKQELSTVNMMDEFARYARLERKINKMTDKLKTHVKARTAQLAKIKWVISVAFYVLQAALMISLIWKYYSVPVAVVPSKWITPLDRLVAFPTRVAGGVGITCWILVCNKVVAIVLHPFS
inactive: erlotinib -0.02 | [1] 0.012 | [2] 0.032 | [3] 0.019 | [4] -0.003 | [5] 0.069 | [6] 0.019 | [7] -0.042 | [8] 0.027 | [9] -0.011

UTP14A (UniProt Q9BVJ6)
UniProt Q9BVJ6, sequence (Q9BVJ6 whole entry, looked up): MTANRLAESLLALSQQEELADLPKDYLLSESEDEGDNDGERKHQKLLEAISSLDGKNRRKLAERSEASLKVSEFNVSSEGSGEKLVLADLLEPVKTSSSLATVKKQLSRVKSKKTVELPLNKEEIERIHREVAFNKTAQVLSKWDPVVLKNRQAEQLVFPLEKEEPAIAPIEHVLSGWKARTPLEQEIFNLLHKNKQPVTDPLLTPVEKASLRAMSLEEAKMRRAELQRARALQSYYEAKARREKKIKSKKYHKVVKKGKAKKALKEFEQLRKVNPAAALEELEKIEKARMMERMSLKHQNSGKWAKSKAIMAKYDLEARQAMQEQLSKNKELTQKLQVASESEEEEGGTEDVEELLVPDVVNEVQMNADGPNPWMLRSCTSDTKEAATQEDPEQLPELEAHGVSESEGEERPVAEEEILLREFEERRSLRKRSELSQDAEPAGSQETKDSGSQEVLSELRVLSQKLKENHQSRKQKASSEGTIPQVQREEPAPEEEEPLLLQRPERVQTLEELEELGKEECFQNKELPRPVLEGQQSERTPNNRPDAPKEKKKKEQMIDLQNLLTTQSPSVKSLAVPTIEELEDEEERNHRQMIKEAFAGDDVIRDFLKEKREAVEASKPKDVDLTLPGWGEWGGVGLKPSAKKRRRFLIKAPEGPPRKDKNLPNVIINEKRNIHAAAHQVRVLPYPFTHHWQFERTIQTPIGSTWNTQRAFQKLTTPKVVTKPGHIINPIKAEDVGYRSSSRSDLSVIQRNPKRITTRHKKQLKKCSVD
inactive: erlotinib -0.142 | [1] -0.15 | [2] -0.301 | [3] 0.06 | [4] -0.075 | [5] -0.005 | [6] -0.06 | [7] -0.045 | [8] 0.006 | [9] -0.155

U2AF1 isoform 2 (UniProt Q01081)
UniProt Q01081, sequence (Q01081 whole entry, looked up): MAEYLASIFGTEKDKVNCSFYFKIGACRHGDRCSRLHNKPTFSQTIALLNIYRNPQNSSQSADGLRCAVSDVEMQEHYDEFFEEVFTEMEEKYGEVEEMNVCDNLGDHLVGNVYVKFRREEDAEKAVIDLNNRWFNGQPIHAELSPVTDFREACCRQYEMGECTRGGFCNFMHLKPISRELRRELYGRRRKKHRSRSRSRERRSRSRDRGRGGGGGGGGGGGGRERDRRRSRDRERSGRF
inactive: erlotinib 0.015 | [1] 0.119 | [2] -0.02 | [3] -0.036 | [4] -0.038 | [5] 0.015 | [6] 0.036 | [7] -0.036 | [8] -0.071 | [9] -0.071

WEE1 (UniProt P30291)
inactive: erlotinib 0.029 | [1] -0.06 | [2] -0.081 | [3] 0.047 | [4] -0.206 | [5] 0.249 | [6] -0.177 | [7] 0.037 | [8] -0.085 | [9] -0.239

VPS52 (UniProt Q8N1B4)
inactive: erlotinib 0.019 | [1] 0.048 | [2] -0.029 | [3] 0.067 | [4] 0.032 | [5] 0.031 | [6] 0.004 | [7] 0.079 | [8] -0.033 | [9] -0.051

TUBAL3 (UniProt A6NHL2)
inactive: erlotinib 0.092 | [1] 0.096 | [2] 0.099 | [3] 0.018 | [4] 0.048 | [5] 0.004 | [6] 0.031 | [7] -0.034 | [8] -0.046 | [9] 0.145

TRAPPC13 isoform 5 (UniProt A5PLN9)
inactive: erlotinib 0.133 | [1] 0.047 | [2] -0.028 | [3] -0.047 | [4] 0.084 | [5] 0.021 | [6] 0 | [7] -0.038 | [8] -0.005 | [9] 0.009

TYW1 (UniProt Q9NV66)
inactive: erlotinib -0.045 | [1] 0.012 | [2] 0.055 | [3] 0.057 | [4] 0.003 | [5] 0.009 | [6] 0.042 | [7] 0.057 | [8] -0.041 | [9] 0.022

USP7 (UniProt Q93009)
UniProt Q93009, sequence (Q93009 whole entry, looked up): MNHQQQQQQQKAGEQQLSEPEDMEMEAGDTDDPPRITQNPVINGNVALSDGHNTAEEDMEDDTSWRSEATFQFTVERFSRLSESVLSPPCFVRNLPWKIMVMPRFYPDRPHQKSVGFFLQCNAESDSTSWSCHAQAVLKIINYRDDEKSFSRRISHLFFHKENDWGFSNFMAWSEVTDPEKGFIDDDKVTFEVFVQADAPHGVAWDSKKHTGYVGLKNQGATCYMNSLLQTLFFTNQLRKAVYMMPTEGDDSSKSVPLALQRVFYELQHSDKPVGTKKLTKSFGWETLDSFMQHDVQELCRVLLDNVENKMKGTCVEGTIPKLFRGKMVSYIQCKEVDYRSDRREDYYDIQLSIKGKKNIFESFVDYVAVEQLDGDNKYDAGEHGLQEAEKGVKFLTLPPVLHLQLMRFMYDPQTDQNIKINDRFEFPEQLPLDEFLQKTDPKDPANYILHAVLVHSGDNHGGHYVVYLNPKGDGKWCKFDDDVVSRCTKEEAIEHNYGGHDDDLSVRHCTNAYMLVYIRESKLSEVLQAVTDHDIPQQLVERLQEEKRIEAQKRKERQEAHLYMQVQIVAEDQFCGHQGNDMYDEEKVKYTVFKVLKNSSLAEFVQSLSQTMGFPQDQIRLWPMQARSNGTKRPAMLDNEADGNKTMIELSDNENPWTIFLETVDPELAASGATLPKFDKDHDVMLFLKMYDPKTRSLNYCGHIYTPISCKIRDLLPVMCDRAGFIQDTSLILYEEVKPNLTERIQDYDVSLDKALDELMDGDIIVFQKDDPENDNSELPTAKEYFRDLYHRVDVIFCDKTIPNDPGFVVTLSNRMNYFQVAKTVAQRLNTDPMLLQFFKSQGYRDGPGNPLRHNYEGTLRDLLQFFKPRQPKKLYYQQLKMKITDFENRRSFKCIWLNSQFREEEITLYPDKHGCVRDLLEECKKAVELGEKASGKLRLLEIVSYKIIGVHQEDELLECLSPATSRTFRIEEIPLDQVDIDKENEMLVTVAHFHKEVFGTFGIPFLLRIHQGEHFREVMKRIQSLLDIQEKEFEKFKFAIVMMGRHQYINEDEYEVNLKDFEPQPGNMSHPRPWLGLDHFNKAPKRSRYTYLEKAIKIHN
inactive: erlotinib 0.089 | [1] 0.139 | [2] 0.046 | [3] 0 | [4] 0.159 | [5] 0.004 | [6] 0.068 | [7] 0.085 | [8] -0.04 | [9] -0.003

TSG101 (UniProt Q99816)
UniProt Q99816, sequence (Q99816 whole entry, looked up): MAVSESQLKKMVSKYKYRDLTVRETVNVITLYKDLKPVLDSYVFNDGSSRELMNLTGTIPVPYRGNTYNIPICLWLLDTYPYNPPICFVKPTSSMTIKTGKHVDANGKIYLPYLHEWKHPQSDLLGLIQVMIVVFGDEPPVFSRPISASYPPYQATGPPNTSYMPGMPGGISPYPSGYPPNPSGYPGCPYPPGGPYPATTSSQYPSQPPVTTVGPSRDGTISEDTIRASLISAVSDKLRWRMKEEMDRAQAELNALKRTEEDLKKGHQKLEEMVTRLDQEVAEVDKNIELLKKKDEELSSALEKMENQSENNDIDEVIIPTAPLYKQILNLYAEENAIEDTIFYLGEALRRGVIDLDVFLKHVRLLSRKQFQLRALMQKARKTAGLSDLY
inactive: erlotinib 0.022 | [1] 0.054 | [2] 0.051 | [3] 0.027 | [4] 0.046 | [5] 0.004 | [6] -0.032 | [7] 0 | [8] 0.003 | [9] -0.006

UBE4A isoform 2 (UniProt Q14139)
UniProt Q14139, sequence (Q14139 whole entry, looked up): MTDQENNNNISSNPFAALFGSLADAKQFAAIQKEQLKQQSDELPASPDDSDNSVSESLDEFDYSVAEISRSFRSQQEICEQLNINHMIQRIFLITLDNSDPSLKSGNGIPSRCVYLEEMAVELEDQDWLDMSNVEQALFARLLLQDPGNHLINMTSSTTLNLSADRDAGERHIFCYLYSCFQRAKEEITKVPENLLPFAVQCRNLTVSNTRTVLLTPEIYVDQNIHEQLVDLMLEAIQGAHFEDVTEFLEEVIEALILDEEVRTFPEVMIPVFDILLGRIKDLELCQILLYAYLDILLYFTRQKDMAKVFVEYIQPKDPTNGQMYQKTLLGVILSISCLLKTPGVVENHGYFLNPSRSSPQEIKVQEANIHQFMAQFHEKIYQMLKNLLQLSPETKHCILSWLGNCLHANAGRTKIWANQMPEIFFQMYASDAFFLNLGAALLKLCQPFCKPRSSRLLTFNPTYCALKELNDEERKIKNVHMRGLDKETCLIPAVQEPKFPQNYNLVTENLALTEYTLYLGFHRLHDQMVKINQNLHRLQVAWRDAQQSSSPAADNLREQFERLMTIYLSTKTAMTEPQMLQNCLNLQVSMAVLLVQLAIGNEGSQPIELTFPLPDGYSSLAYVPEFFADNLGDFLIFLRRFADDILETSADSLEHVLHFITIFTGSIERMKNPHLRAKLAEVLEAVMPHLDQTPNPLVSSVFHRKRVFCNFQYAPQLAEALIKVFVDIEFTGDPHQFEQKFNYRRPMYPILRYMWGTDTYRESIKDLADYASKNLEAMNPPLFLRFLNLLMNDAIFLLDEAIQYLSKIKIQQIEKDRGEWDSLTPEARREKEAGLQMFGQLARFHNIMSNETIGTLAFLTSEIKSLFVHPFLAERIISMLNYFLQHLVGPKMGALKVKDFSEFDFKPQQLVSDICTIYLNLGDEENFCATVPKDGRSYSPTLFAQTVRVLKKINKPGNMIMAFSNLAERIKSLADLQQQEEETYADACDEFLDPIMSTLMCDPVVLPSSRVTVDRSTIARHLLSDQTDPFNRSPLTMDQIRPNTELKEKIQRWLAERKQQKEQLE
inactive: erlotinib 0.012 | [1] 0.148 | [2] 0.083 | [3] -0.11 | [4] 0.012 | [5] 0.083 | [6] -0.039 | [7] -0.301 | [8] -0.018 | [9] -0.132

TRIP10 isoform 2 (UniProt Q15642)
inactive: erlotinib -0.116 | [1] -0.002 | [2] 0.112 | [3] 0.094 | [4] -0.069 | [5] 0.055 | [6] 0.326 | [7] 0.055 | [8] -0.089 | [9] 0.014

UFM1 (UniProt P61960)
inactive: erlotinib 0.026 | [1] 0.072 | [2] 0.093 | [3] 0.064 | [4] -0.015 | [5] -0.002 | [6] 0.12 | [7] 0.172 | [8] -0.297 | [9] 0.088

TMEM268 isoform 3 (UniProt Q5VZI3)
UniProt Q5VZI3, sequence (Q5VZI3 whole entry, looked up): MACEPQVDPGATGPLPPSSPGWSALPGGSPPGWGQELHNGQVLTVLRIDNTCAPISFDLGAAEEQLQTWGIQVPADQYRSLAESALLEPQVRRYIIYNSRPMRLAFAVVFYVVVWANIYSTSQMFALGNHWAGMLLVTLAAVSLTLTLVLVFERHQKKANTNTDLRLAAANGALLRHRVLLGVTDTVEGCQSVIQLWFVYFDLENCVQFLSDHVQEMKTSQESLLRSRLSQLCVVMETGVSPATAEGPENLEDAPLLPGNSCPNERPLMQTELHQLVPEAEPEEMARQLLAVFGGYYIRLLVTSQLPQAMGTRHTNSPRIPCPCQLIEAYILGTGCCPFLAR
inactive: erlotinib -0.161 | [1] 0.061 | [2] -0.166 | [3] 0.054 | [4] 0.024 | [5] -0.138 | [6] 0.118 | [7] -0.21 | [8] 0.13 | [9] 0.045

TPP1 (UniProt O14773)
inactive: erlotinib 0.013 | [1] 0.009 | [2] 0.059 | [3] -0.015 | [4] -0.007 | [5] 0.024 | [6] 0.034 | [7] -0.014 | [8] -0.012 | [9] -0.017

TPM2 (UniProt P07951)
UniProt P07951, sequence (P07951 whole entry, looked up): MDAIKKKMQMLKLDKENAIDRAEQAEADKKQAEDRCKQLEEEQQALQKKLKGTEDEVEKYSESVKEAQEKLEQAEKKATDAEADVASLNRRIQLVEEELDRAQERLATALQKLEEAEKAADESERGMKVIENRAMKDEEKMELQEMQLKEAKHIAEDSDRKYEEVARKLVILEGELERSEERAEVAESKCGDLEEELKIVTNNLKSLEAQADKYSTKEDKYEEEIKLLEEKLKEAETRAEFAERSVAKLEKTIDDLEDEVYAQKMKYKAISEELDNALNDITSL
inactive: erlotinib -0.05 | [1] 0.009 | [2] 0.417 | [3] 0.021 | [4] -0.146 | [5] 0.025 | [6] 0.102 | [7] 0.02 | [8] -0.069 | [9] 0.101

TNFAIP8 isoform 4 (UniProt O95379)
inactive: erlotinib 0.019 | [1] 0.071 | [2] 0.087 | [3] -0.028 | [4] 0.039 | [5] 0.017 | [6] -0.015 | [7] -0.07 | [8] 0.003 | [9] 0.023

TNNC2 (UniProt P02585)
UniProt P02585, sequence (P02585 whole entry, looked up): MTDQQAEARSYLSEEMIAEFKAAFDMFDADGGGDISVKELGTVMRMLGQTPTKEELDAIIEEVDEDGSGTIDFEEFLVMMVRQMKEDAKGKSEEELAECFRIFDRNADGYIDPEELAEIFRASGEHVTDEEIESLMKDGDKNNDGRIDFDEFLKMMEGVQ
inactive: erlotinib 0.035 | [1] -0.007 | [2] -0.004 | [3] 0.018 | [4] 0.047 | [5] 0.026 | [6] -0.058 | [7] -0.026 | [8] 0.101 | [9] -0.449

UCHL5 (UniProt Q9Y5K5)
inactive: erlotinib -0.018 | [1] 0.094 | [2] 0.005 | [3] -0.024 | [4] 0.036 | [5] 0.008 | [6] 0.02 | [7] 0.03 | [8] -0.001 | [9] -0.01

VPS37A (UniProt Q8NEZ2)
inactive: erlotinib 0.127 | [1] 0.113 | [2] -0.042 | [3] -0.097 | [4] -0.054 | [5] 0.059 | [6] 0.098 | [7] 0.044 | [8] 0.036 | [9] 0.008

TRAPPC2L (UniProt Q9UL33)
inactive: erlotinib 0.193 | [1] 0.062 | [2] -0.037 | [3] -0.273 | [4] -0.047 | [5] 0.001 | [6] -0.096 | [7] -0.008 | [8] -0.083 | [9] -0.031

UBA6
inactive: erlotinib 0.011 | [1] 0.099 | [2] 0.06 | [3] 0.038 | [4] 0.014 | [5] -0.037 | [6] 0.014 | [7] 0.015 | [8] -0.024 | [9] -0.015

VPS51 (UniProt Q9UID3)
inactive: erlotinib -0.003 | [1] 0.123 | [2] -0.02 | [3] -0.01 | [4] -0.002 | [5] 0.035 | [6] -0.014 | [7] -0.016 | [8] -0.029 | [9] -0.02

TRABD (UniProt Q9H4I3)
inactive: erlotinib -0.057 | [1] -0.023 | [2] -0.029 | [3] 0.016 | [4] 0.032 | [5] -0.049 | [6] 0.121 | [7] 0.074 | [8] -0.077 | [9] 0.071
